Source: PubChem BioAssay AID1159580 (chemical genetic matrix, 2015)
Values joined by “and” are separate entries in the source; they are usually repeats but may differ in a detail not shown here. Equal entries are not always repeated. Screen size: about 5,500 compounds; about 2,000 (36%) were called active. Roughly 18% stayed inconclusive and do not appear here. No stated cut-off is given here; in the data, active means normalized growth mostly below about 0.91 (no sharp cut-off); inconclusive means no clear call, values can overlap the other calls; inactive means mostly above about 0.92. The list shows a part of the results.

Test: chemical genetic growth profiling, strain panel (AID 1159580);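 further: tested at 20 µM; growth read once vehicle control cultures reached saturation at 30 °C; 1 = growth at the plate median or of vehicle wells; lower values mean less growth of the strain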
Details: S. cerevisiae deletion strains, growth OD

Measured: normalized growth

CCOc1ccc(Cc2nccc3cc(OCC)c(OCC)cc23)cc1OCC
inactive: locus YAL013W, strain DEP1, active compounds read low 0.976 | locus YAL021C, strain ccr4, active compounds read low 0.946 | locus YAL026C, strain drs2, active compounds read low 0.974 | locus YAL030W, strain snc1, active compounds read low 0.99 | locus YBL061C, strain skt5, active compounds read low 0.968 | locus YBR009C, strain hhf1, active compounds read low 0.975 | locus YBR021W, strain FUR4, active compounds read low 0.961 | locus YBR023C, strain chs3, active compounds read low 0.974 | locus YBR171W, strain sec66, active compounds read low 0.965 | locus YBR229C, strain ROT2, active compounds read low 0.969 | locus YBR231C, strain swc5, active compounds read low 0.998 | locus YBR279W, strain paf1, active compounds read low 0.989 | locus YCL011C, strain gbp2, active compounds read low 0.993 | locus YCL016C, strain dcc1, active compounds read low 0.981 | locus YCL029C, strain bik1, active compounds read low 0.952 | locus YCL069W, strain vba3, active compounds read low 0.99 | locus YCR088W, strain abp1, active compounds read low 0.969 | locus YDL005C, strain med2, active compounds read low 0.989 | locus YDL035C, strain GPR1, active compounds read low 0.956 | locus YDL040C, strain nat1, active compounds read low 0.976 | locus YDL074C, strain BRE1, active compounds read low 0.855 | locus YDL101C, strain DUN1, active compounds read low 0.956 | locus YDL134C, strain PPH21, active compounds read low 0.939 | locus YDL185W, strain tfp1, active compounds read low 0.994 | locus YDL192W, strain arf1, active compounds read low 0.958 | locus YDR001C, strain nth1, active compounds read low 0.977 | locus YDR069C, strain doa4, active compounds read low 0.982 | locus YDR101C, strain arx1, active compounds read low 0.967 | locus YDR137W, strain rgp1, active compounds read low 0.89 | locus YDR150W, strain NUM1, active compounds read low 0.994 | locus YDR159W, strain sac3, active compounds read low 0.892 | locus YDR162C, strain NBP2, active compounds read low 0.945 | locus YDR195W, strain ref2 1.05 | locus YDR297W, strain sur2, active compounds read low 0.976 | locus YDR318W, strain mcm21, active compounds read low 0.931 | locus YDR334W, strain swr1, active compounds read low 0.974 | locus YDR335W, strain msn5, active compounds read low 0.985 | locus YDR388W, active compounds read low 0.954 | locus YDR392W, strain spt3, active compounds read low 0.866 | locus YDR502C, strain sam2, active compounds read low 0.96 | locus YEL003W, strain gim4, active compounds read low 0.963 | locus YEL037C, strain rad23, active compounds read low 0.956 | locus YEL061C, strain CIN8 (second series), active compounds read low 0.959 | locus YEL061C, strain CIN8, active compounds read low 0.986 | locus YER015W, strain faa2, active compounds read low 0.965 | locus YER016W, strain bim1, active compounds read low 0.962 | locus YER110C, active compounds read low 0.968 | locus YER111C, strain swi4, active compounds read low 0.972 | locus YER155C, strain BEM2 (second series), active compounds read low 0.913 | locus YER155C, strain BEM2, active compounds read low 0.99 | locus YER167W, strain BCK2, active compounds read low 0.956 | locus YFR010W, strain ubp6, active compounds read low 0.97 | locus YGL078C, strain dbp3, active compounds read low 0.985 | locus YGL086W, strain mad1, active compounds read low 0.962 | locus YGL167C, strain pmr1, active compounds read low 0.969 | locus YGL173C, strain kem1, active compounds read low 0.966 | locus YGL227W, strain vid30, active compounds read low 0.998 | locus YGL240W, strain doc1, active compounds read low 0.962 | locus YGL248W, strain PDE1, active compounds read low 0.944 | locus YGL253W, strain hxk2, active compounds read low 0.986 | locus YGR078C, strain PAC10, active compounds read low 0.899 | locus YGR135W, strain pre9, active compounds read low 0.92 | locus YGR229C, strain SMI1, active compounds read low 0.91 | locus YGR252W, strain gcn5, active compounds read low 0.776 | locus YHR013C, strain ard1, active compounds read low 0.955 | locus YHR027C, strain rpn1, active compounds read low 0.983 | locus YHR030C, strain SLT2, active compounds read low 0.977 and 0.969 | locus YHR079C, strain IRE1 (second series), active compounds read low 0.954 | locus YHR079C, strain IRE1, active compounds read low 0.939 | locus YHR094C, strain hxt1, active compounds read low 0.977 | locus YHR129C, strain ARP1, active compounds read low 0.978 | locus YHR142W, strain chs7, active compounds read low 0.923 | locus YHR200W, strain rpn10, active compounds read low 0.948 | locus YIL066C, strain RNR3, active compounds read low 0.935 | locus YIL073C, strain SPO22, active compounds read low 0.962 | locus YIL125W, strain kgd1, active compounds read low 0.978 | locus YIR030C, strain dcg1, active compounds read low 0.971 | locus YJL092W, strain hpr5, active compounds read low 0.99 | locus YJL095W, strain BCK1 (second series), active compounds read low 0.968 | locus YJL095W, strain BCK1, active compounds read low 0.882 and 0.963 | locus YJL115W, strain asf1, active compounds read low 0.995 | locus YJL129C, strain trk1, active compounds read low 0.896 | locus YJL134W, strain LCB3, active compounds read low 0.985 | locus YJL154C, strain vps35, active compounds read low 0.973 | locus YJL164C, strain tpk1, active compounds read low 0.973 | locus YJL166W, strain qcr8, active compounds read low 0.967 | locus YJL168C, strain set2, active compounds read low 0.973 | locus YJL187C, strain SWE1 (second series), active compounds read low 0.912 | locus YJR043C, strain POL32, active compounds read low 0.943 | locus YJR066W, strain TOR1, active compounds read low 0.9
